Drawing on PubChem BioAssay, this text covers composite z-score and z-score for eight compounds.

A short description of assay [1]: anti-His antibody binders, primary screen, artefact control for SMM control protein annotation, biochemical, small-molecule microarray, 635 nm fluorescence (AID 1128).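 Note: score merges feature fluorescence with signal-to-noise for each printed compound spot.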 Particulars: anti-His Alexa647 antibody binding, higher = more signal.
In assay [2] the test system is Human papillomavirus type 1a E7 protein (residues 1-88). The assay can be described thus: HPV1a E7 small-molecule binders, primary screen, biochemical, small-molecule microarray, residues 1-88, 635 nm (AID 1129). The following applies: small-molecule microarray binding, fluorescence 635 nm; higher = more signal.
Assay [3] concerns the target Focal adhesion kinase 1 (Homo sapiens) (UniProt Q05397). The assay can be described thus: small-molecule microarray binders of FAK, primary screen, biochemical, 635/667 nm fluorescence, BSA, DTT (AID 1130).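 Note: composite of spot emission at 667 nm and signal to noise over triplicate slides.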 Particulars: PTK2 binding, 635 nm fluorescence, higher = more signal.
Assay [4] concerns Fibrinogen (Alexa647-labelled). Put plainly: fibrinogen binders on compound microarrays, profiling panel, artefact control for SMM control-protein annotation, biochemical, small-molecule microarray, 635/667 nm fluorescence (AID 1131).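 Note: z-score merges 667 nm fluorescence with per-spot signal-to-noise over triplicate slides.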 The following applies: fibrinogen-A647 binding fluorescence, higher = more signal.
In assay [5] the target is Follistatin (Homo sapiens) (UniProt P19883). Put plainly: follistatin binders on small-molecule microarrays, primary screen, biochemical, small-molecule microarray, 635/667 nm fluorescence (AID 1132). Particulars: FST binding, 635 nm fluorescence, higher = more signal.
Follistatin (Homo sapiens), sequence (P19883 whole entry, looked up): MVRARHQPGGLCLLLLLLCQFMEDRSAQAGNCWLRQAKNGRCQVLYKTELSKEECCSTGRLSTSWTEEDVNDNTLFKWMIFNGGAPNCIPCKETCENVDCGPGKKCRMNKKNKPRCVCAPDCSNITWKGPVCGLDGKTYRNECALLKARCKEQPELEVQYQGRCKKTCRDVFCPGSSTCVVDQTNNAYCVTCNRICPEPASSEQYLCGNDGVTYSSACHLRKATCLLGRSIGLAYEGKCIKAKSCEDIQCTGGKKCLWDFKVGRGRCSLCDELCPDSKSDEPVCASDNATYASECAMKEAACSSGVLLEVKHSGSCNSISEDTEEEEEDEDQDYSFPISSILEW
Assay [6] has as its target Fibroblast growth factor 2 (Homo sapiens) (UniProt P09038). The assay can be described thus: FGF2 binders on small-molecule microarrays, primary screen, biochemical, small-molecule microarray, 635/667 nm fluorescence (AID 1133). The following applies: small-molecule microarray binding, FGF2, fluorescence 635/667; higher = more signal.
Assay [7] can be described thus: mitochondrial membrane potential change in A549 cells, profiling panel, cell-based, JC-1 fluorescence, basal, 24 h, 100 nL (AID 1138).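 Note: A549 lung adenocarcinoma cells under basal conditions with no added stimulus; test concentration not given here.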 Particulars: higher = more signal.
The subject of a further assay is Lefty1. The assay can be described thus: Lefty1 binders on small-molecule microarrays, primary screen, biochemical, small-molecule microarray, 635/667 nm fluorescence (AID 1139). Particulars: small-molecule microarray binding, fluorescence 635/667; higher = more signal.
For assay [8], the system named is wheat germ agglutinin (Triticum aestivum), Alexa647-labelled. Put plainly: wheat germ agglutinin binders on compound microarrays, profiling panel, artefact control for SMM control-protein annotation, biochemical, small-molecule microarray, 635/667 nm fluorescence (AID 1140).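 Note: score merges 667 nm feature emission with signal to noise over triplicate slides.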 The following applies: WGA-A647 binding, 635 nm fluorescence, higher = more signal.
Assay [9] deals with Luciferin 4-monooxygenase (Photinus pyralis) (UniProt P08659). Put plainly: firefly luciferase enzyme inhibitors, primary screen, biochemical, luminescence, purified enzyme, 2006 set (AID 1141).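 Note: cell-free assay with purified firefly luciferase at 100 ng per well in PBS; test concentration not given here.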 The following applies: SteadyGlo luminescence, 30 min, higher = more signal, called active from +8 up or from −8 down.
Luciferin 4-monooxygenase (Photinus pyralis), sequence (P08659 whole entry, looked up): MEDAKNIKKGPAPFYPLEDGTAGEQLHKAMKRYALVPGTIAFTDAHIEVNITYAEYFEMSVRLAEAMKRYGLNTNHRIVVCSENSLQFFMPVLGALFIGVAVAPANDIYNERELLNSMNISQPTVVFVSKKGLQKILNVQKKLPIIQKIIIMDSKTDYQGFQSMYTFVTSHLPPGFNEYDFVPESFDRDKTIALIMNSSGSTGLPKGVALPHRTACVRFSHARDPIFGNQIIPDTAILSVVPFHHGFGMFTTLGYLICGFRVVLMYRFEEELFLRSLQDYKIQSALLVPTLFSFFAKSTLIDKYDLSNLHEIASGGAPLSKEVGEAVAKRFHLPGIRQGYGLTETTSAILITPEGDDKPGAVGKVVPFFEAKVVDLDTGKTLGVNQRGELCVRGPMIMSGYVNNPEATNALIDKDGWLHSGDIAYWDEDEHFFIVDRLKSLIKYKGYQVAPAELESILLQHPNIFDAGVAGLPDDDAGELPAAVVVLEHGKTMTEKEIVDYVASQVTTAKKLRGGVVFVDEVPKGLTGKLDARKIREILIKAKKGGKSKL
Assay [10] deals with Wnt5a (protein binding on small-molecule microarray). The assay can be described thus: Wnt5a binders on small-molecule microarray, primary screen, biophysical, 635/667 nm fluorescence (AID 1142).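 Note: fluorescence read at 667 nm with signal to noise per printed feature.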 Particulars: 635 nm fluorescence, higher = more signal.
Assay [11] is described as follows: cell viability in Huh7 cells, primary screen, cytotoxicity control for HCV replication inhibitor project, CellTiter-Glo luminescence, basal, 48 h (AID 1143).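 Note: Huh7 hepatoma cells carrying a hepatitis C replication reporter with no stimulus; test concentration not given here.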 The following applies: Huh7 HCV replicon, higher = more signal, called active from +8 up or from −8 down.
Assay [12] in a line: P. aeruginosa biofilm formation inhibitors, primary screen, PAO1 strain, BacTiter-Glo luminescence, LB-PBS (AID 1144). The following applies: 12 h, higher = more signal.
The nature of assay [13]: CREB reporter modulators without forskolin, primary screen, cell-based, PC12, CRE-LacZ reporter, unstimulated (AID 1145). The following applies: no forskolin, luminescence, 4.5 h, higher = more signal, called active from +8 up or from −8 down.
Assay [14] is described as follows: CREB reporter modulators under forskolin, primary screen, cell-based, PC12, CRE-LacZ reporter, forskolin-stimulated (AID 1146).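 Note: PC12 cells with 6xCRE LacZ reporter stimulated by forskolin 10 µM; beta-galactosidase reporter signal reflecting CREB driven transcription.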 The following applies: luminescence, 4.5 h, higher = more signal, called active from +8 up or from −8 down.
Assay [15] concerns the target Streptavidin (Streptomyces avidinii) (UniProt P22629). Put plainly: streptavidin binders on small-molecule microarray, primary screen, artefact control for SMM compound annotation, biophysical, 635/667 nm fluorescence (AID 1147).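 Note: signal reflects streptavidin binding to arrayed compounds as a control protein.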 Particulars: streptavidin binding, higher = more signal.
Assay [16] is described as follows: small-molecule binders of probe aInhba, primary screen, biochemical, small-molecule microarray, 635/667 nm fluorescence (AID 1148).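 Note: score merges 667nm spot fluorescence with signal-to-noise for antibody binding to printed compounds.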 Particulars: higher = more signal.
Assay [17] addresses Torsin-1A (Homo sapiens) (UniProt O14656). Put plainly: torsin A binders from cell lysate, primary screen, small-molecule microarray, wild-type, 635/667 nm (AID 1149). Particulars: COS7 hTOR1A-WT lysate, 635 nm fluorescence, higher = more signal.
For assay [18] the target is unchanged. Put plainly: small-molecule binders of mutant TOR1A in lysate, primary screen, cell lysate, small-molecule microarray, COS7 lysate, 635/667 nm fluorescence (AID 1150).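 Note: score pools 667 nm emission and signal to noise measuring lysate protein binding.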 The following applies: COS7 hTOR1A mutant lysate, 635 nm fluorescence, higher = more signal.
For assay [19], the system named is Sonic hedgehog protein (Shh). The assay can be described thus: small-molecule binders of Shh protein, primary screen, biochemical, small-molecule microarray, 635/667 nm fluorescence (AID 1151).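 Note: Shh protein binding to compounds spotted on small-molecule microarray slides; score combines spot fluorescence intensity with signal-to-noise across triplicate slides.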 The following applies: small-molecule microarray binding, 635 nm fluorescence; higher = more signal.

The source made the active and inactive calls. Unless noted, the rule behind the calls is not given here.

Fibroblast growth factor 2 (Homo sapiens), sequence (P09038 whole entry, looked up): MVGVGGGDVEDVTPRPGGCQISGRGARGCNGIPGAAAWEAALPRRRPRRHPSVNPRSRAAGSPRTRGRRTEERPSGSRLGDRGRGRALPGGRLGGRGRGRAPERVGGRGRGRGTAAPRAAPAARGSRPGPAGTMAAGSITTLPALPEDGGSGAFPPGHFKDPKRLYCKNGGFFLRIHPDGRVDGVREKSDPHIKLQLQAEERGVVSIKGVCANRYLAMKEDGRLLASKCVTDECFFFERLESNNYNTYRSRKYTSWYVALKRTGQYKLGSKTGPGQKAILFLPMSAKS
Focal adhesion kinase 1 (Homo sapiens), sequence (Q05397 whole entry, looked up): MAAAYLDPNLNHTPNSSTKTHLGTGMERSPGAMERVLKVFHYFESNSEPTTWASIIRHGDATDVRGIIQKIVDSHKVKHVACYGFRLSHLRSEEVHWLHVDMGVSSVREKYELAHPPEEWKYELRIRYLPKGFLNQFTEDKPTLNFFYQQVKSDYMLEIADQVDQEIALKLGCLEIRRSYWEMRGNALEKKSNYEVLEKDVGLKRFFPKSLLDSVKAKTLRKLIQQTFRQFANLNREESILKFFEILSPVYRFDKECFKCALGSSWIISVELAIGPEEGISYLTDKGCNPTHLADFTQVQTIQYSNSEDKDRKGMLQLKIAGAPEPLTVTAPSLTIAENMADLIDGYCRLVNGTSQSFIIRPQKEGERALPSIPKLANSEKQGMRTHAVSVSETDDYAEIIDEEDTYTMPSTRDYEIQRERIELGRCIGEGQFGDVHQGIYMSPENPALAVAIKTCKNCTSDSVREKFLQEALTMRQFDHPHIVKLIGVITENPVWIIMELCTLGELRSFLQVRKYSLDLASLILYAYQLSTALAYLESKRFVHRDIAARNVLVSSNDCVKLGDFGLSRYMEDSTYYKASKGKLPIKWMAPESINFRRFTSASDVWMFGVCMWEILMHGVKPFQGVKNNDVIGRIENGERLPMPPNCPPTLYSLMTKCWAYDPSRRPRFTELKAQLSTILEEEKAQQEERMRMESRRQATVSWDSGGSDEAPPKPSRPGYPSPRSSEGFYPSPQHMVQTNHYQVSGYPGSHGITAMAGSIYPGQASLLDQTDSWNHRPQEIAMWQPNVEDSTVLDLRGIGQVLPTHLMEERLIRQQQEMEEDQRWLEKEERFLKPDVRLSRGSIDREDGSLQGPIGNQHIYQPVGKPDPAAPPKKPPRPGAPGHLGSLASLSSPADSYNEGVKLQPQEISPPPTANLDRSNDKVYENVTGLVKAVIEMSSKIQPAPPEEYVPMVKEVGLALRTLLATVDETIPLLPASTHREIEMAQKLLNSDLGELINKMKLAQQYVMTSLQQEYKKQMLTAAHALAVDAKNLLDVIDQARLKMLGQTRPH
Torsin-1A (Homo sapiens), sequence (O14656 whole entry, looked up): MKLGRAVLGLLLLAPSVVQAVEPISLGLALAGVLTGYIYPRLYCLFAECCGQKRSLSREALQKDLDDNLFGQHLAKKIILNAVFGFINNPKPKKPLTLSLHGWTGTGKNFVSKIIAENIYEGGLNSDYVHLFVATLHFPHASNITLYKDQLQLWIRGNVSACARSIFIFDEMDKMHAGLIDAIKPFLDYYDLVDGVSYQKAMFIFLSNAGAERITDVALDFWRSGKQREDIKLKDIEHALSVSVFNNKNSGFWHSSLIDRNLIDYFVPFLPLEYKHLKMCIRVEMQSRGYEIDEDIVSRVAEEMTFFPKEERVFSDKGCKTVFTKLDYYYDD
Streptavidin (Streptomyces avidinii), sequence (P22629 whole entry, looked up): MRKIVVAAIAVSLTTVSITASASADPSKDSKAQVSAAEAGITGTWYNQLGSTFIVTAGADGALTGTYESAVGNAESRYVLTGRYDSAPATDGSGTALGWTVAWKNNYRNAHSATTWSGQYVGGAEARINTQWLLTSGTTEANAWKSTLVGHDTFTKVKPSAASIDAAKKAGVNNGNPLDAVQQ

`CC1O[C@H]2C3=C(C(=O)[C@@H]4O[C@@H]4[C@H]3O)[C@@H]1C1[C@@H](C)OC=C3[C@H](O)C4O[C@@H]4C(=NOCc4ccccc4)[C@]312` (stereo not given in full): the composite z-score in assay [1] was 0.331; in [2] it was -0.492; in [3] it was -0.0962; in [4], -1.18; in assay [5] it was -0.117; in assay [6], 0.468. Moreover, the composite z-score with Lefty1 was 0.16; in assay [8] it was -0.911; in [10], 0.161; in [15], -0.438; in [16], -0.0963; with Torsin-1A (Homo sapiens) [17], 1.66. For the same compound, the values for the composite z-score (with Torsin-1A (Homo sapiens) [18]; in assay [19]) were -0.073 and 0.242, respectively. For the same compound, the z-score in assay [7] is 0.476; in assay [9], -0.399 (inactive); in assay [11] it was -3.64 (inactive); in assay [12], 0.933 (inactive); in assay [13] it was 2.18 (inactive); in assay [14] it was 6.5 (inactive).

Consider `COC(=O)CC=C[C@@H](C)[C@@H](C=NO[C@@H](C)c1cc(-c2c(C)cc(C)cc2C)no1)NS(=O)(=O)c1ccc(C)cc1`, for which the composite z-score in [1] was -1.02; in assay [2], -0.888; in [3], -0.0927; in assay [4] it was -0.494; in assay [5] it was -1.58; in [6], -1.44. In addition, the composite z-score was -1.55 with Lefty1; -0.665 in assay [8]; -0.475 in [10]; -0.195 in assay [15]; -0.261 in assay [16]; -1.05 in the assay with Torsin-1A (Homo sapiens) [17]. Further, the composite z-score in the assay with Torsin-1A (Homo sapiens) [18] is -1.32; in assay [19], -1.63. Also, the z-score was -0.0778 in [7]; 1.14 (inactive) in assay [9]; -2.83 (inactive) in assay [11]; 0.054 (inactive) in assay [12]; 4.2 (inactive) in [13]; 0.0267 (inactive) in assay [14].

On to `C=C(C)C(=O)OCC1CN2[C@@H](CC[C@@H](C)[C@@H]2c2ccc(Br)cc2)C(=O)O1` (stereo not given in full), for which the composite z-score stood at 0.0797 in [1]; 0.281 in assay [2]; 1.64 in assay [3]; 0.794 in assay [4]; 0.196 in assay [5]; 0.192 in assay [6]. Moreover, the composite z-score is 0.452 with Lefty1; 0.0513 in assay [8]; 0.192 in assay [10]; 0.33 in assay [15]; -0.0627 in [16]; -0.2 in the assay with Torsin-1A (Homo sapiens) [17]. In addition, the results for the composite z-score (with Torsin-1A (Homo sapiens) [18]; in assay [19]) were 1.13 and 0.486, respectively. The z-score was 0.717 in assay [7]; -0.0906 (inactive) in assay [9]; -0.295 (inactive) in assay [11]; 1.34 (inactive) in assay [12]; 1.91 (inactive) in assay [13]; -0.0828 (inactive) in [14].

For `COC(=O)[C@@H]1CC[C@@H](C)[C@H](c2ccc(Br)cc2)N1`, the composite z-score is 0.949 in [1]; 0.0613 in assay [2]; 0.867 in assay [3]; 0.689 in assay [4]; -0.177 in assay [5]; -0.0826 in [6]. Besides, the composite z-score in the assay on Lefty1 was -0.0352; in [8], 0.0075; in assay [10], -0.0771; in assay [15], -0.165; in assay [16] it was -0.249; with Torsin-1A (Homo sapiens) [17] it was 0.303. Besides, the composite z-score was 0.145 in the assay with Torsin-1A (Homo sapiens) [18] and -0.139 in assay [19]. Further, the z-score in assay [7] is 0.864; in [9] it was -0.482 (inactive); in assay [11], -1.09 (inactive); in assay [12] it was 0.328 (inactive); in assay [13] it was -0.258 (inactive); in assay [14], -1.02 (inactive).

As to `CCOC(=O)NN=C1C[C@@H](O)[C@@H](O)[C@@H]2[C@@H]3C(=O)N(c4cccc(Oc5ccccc5)c4)C(=O)[C@@H]3CC[C@H]12`, the composite z-score in [1] came to 0.141; in [2] it was 0.34; in assay [3], 0.0494; in assay [4], 0.641; in assay [5], 0.519; in assay [6], 0.374. The composite z-score with Lefty1 is 0.365; in [8], 0.01; in assay [10] it was 0.0643; in assay [15], 0.948; in assay [16] it was -0.129; with Torsin-1A (Homo sapiens) [17] it was 0.933. Moreover, the figures for the composite z-score (with Torsin-1A (Homo sapiens) [18]; in [19]) were 0.0519 and 0.206, respectively. Also, the z-score is 0.471 in assay [7]; -0.219 (inactive) in assay [9]; -1.16 (inactive) in assay [11]; -0.215 (inactive) in assay [12]; 0.523 (inactive) in assay [13]; 0.583 (inactive) in assay [14].

In the case of `O=C1OCCC=C1C(O)CCc1ccccc1` (stereo not given), the composite z-score in assay [1] is -0.139; in assay [2], 0.638; in assay [3] it was -0.226; in assay [4], 0.913; in [5], 0.347; in assay [6], 0.332. Also, the composite z-score with Lefty1 was 0.299; in [8], 0.412; in assay [10], 0.0626; in [15], 0.992; in assay [16], -0.0562; with Torsin-1A (Homo sapiens) [17], -0.0693. Further, the composite z-score with Torsin-1A (Homo sapiens) [18] was 0.0478; in [19] it was 0.316. The z-score was -0.602 in assay [7]; 0.151 (inactive) in assay [9]; 0.104 (inactive) in assay [11]; 1.15 (inactive) in assay [12]; 0.196 (inactive) in assay [13]; 0.571 (inactive) in assay [14].

As for `C[C@@H]1C=CCC(=O)OC[C@H]2O[C@@H](C=C[C@@H]2O)[C@H](C)C=CCC(=O)OC1`, the composite z-score in assay [1] was 0.341; in assay [2], -0.813; in assay [3] it was 1.7; in assay [4] it was -1.06; in [5], 1.56; in assay [6], 1.98. Besides, the composite z-score was 1.71 in the assay on Lefty1; -0.513 in assay [8]; 0.0051 in assay [10]; -0.224 in assay [15]; -0.206 in assay [16]; 2.73 in the assay with Torsin-1A (Homo sapiens) [17]. Besides, the results for the composite z-score (with Torsin-1A (Homo sapiens) [18]; in [19]) were 1.98 and 2.16, respectively. Further, the z-score is 2.16 in assay [7]; -1.82 (inactive) in assay [9]; -1.05 (inactive) in [11]; -1.11 (inactive) in assay [12]; 0.344 (inactive) in [13]; -0.812 (inactive) in assay [14].

Consider `CC(=O)OC[C@H]1OC(ON=CC[C@@H]2C=C[C@H](OC(C)=O)[C@@H](COC(C)=O)O2)[C@H](OC(C)=O)[C@@H](OC(C)=O)[C@@H]1OC(C)=O` (stereo not given in full), for which the composite z-score in assay [1] is 2.8; in assay [2], 0.268; in assay [3], 0.282; in assay [4], 0.106; in assay [5], -0.494; in assay [6] it was 0.0994. In addition, the composite z-score in the assay with Lefty1 is -0.101; in assay [8], -0.223; in assay [10], 0.066; in [15], 0.559; in assay [16], -0.126; with Torsin-1A (Homo sapiens) [17] it was 0.37. The composite z-score was 0.877 with Torsin-1A (Homo sapiens) [18] and -0.499 in assay [19]. The z-score was -0.99 in [7]; 1.11 (inactive) in assay [9]; -0.697 (inactive) in [11]; -0.133 (inactive) in [12]; 0.327 (inactive) in assay [13]; 0.915 (inactive) in assay [14].
